{
  "source": "PubChem BioAssay (NCATS)",
  "note": "Potency and affinity values are given separately. Values without a mark were called inactive. How the calls were made is not given here. Further: 0% is about no effect.",
  "data": [
    {"conditions": "Ebola virus entry assay, green fluorescence channel", "units": {"efficacy": "%"}, "values": [
      {"compound": "O=C(O)c1cc(=O)c2ccccc2o1", "efficacy": -28.1},
      {"compound": "COc1ccc2c(c1)CCCC2=O", "efficacy": 8.41},
      {"compound": "CC(=O)OCC[N+](C)(C)C", "efficacy": -18},
      {"compound": "CN1Cc2cc(C(=O)N3CCC(C4CCNCC4)CC3)ccc2NC(CC(=O)O)C1=O", "note": "(stereo not drawn)", "efficacy": 57.9},
      {"compound": "CC(O)CCCCn1c(=O)c2c(ncn2C)n(C)c1=O", "note": "(stereo not drawn)", "efficacy": 23.8},
      {"compound": "Cn1c([N+](=O)[O-])cnc1COC(N)=O", "efficacy": 19.4},
      {"compound": "N[C@@H](COP(=O)(O)O)C(=O)O", "efficacy": -11.1},
      {"compound": "COc1ccccc1OCC(O)CO", "note": "(stereo not drawn)", "efficacy": 12},
      {"compound": "Cc1ccc(C(=O)C(=O)O)cc1C", "efficacy": -11.1},
      {"compound": "CN1CCN(CC(=O)N2c3ccccc3C(=O)Nc3cccnc32)CC1", "efficacy": -20.7},
      {"compound": "CC(=O)[C@@]1(O)CC[C@H]2[C@@H]3C[C@H](C)C4=CC(=O)C=C[C@]4(C)[C@@]3(F)[C@@H](O)C[C@@]21C", "efficacy": -18.9},
      {"compound": "CCC(Cc1c(I)cc(I)c(N)c1I)C(=O)O", "note": "(stereo not drawn)", "efficacy": -15.6},
      {"compound": "CC1CN(c2cc3c(cc2F)c(=O)c(C(=O)O)cn3-c2ccc(F)cc2F)CCN1", "note": "(stereo not drawn)", "efficacy": 9.66},
      {"compound": "Clc1cccc(C(c2ccc3nc[nH]c3c2)n2ccnc2)c1", "note": "(stereo not drawn)", "efficacy": -19.4},
      {"compound": "CC(C)[N+](C)(C)CC(O)COc1cccc2ccccc12", "note": "(stereo not drawn)", "efficacy": -28.5},
      {"compound": "NCCc1ccn[nH]1", "efficacy": 19.8},
      {"compound": "COC(=O)CCCCC(CCSS/C(CCO)=C(\\C)N(C=O)Cc1cnc(C)nc1N)SC(C)=O", "note": "(stereo not drawn)", "efficacy": -13.6},
      {"compound": "CCCCCCCCCCCC(=O)[O][Sn]([CH2]CCC)([CH2]CCC)[O]C(=O)CCCCCCCCCCC", "efficacy": -17.6}
    ]}
  ]
}
